Assay [1] can be described thus: Quantitative high throughput screen for delayed death inhibitors of the malarial parasite plastid, 96 hour incubation (AID 488745). Further: series mostly up to about 29 µM; nearly all actives have a fitted effect of over 70% in size. The essentials:
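Decreased firefly luciferase luminescence indicates inhibited growth of reporter-integrated P. falciparum after two generations (96 h, 37 C, 5% CO2). Infected erythrocytes at 0.1% parasitemia, 2% hematocrit, in Albumax-supplemented RPMI 1640.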

A short description of assay [2]: Quantitative high throughput screen for delayed death inhibitors of the malarial parasite plastid, 48 hour incubation (AID 488752). Further: nearly all actives have a fitted effect of over 65% in size. The essentials:
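One-generation (48 h) growth assay: a decrease in luciferase signal from an integrated reporter in P. falciparum-infected red cells (0.1% parasitemia, 2% hematocrit) after compound exposure at 37 C indicates parasite inhibition.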

Assay [3] addresses Transient receptor potential cation channel subfamily V member 1 (Homo sapiens) (UniProt Q8NER1). The experiment in a line: HTS Assay for Compounds that Act as Enhancers of the Vanilloid Receptor 1 (AID 488979). The essentials:
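Calcium influx kinetics via Fluo-8 (480/520 nm) in TRPV1-expressing cells, 2000/well cultured overnight at 35.5C. Compound-alone read 3 min (agonist phase), followed by EC20 capsaicin challenge for 2 min (enhancer phase).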

Assay [4] concerns the target Thyrotropin receptor (Homo sapiens) (UniProt P16473). The experiment in a line: qHTS Assay for Antagonists of the Thyroid Stimulating Hormone Receptor (AID 488980). Further: series mostly up to about 58 µM. The essentials:
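Inhibition of TSH-stimulated cAMP accumulation was quantified by homogeneous time-resolved FRET in TSHR-transfected HEK293 cells. Agonist: TSH, 4 nM final (EC80).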
A general note: In qHTS, concentration-response curves come from the screen itself.

In assay [5] the target is Flap endonuclease 1 (Homo sapiens) (UniProt P39748). The experiment in a line: qHTS Validation Assay for the Inhibitors of Human Flap endonuclease 1 (FEN1) (AID 488816). The method, boiled down:
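qHTS format: compounds and 10 nM FEN1 incubated 15 min at room temperature before adding 50 nM substrate. Cleavage followed by reads at 0 and 15 min; normalized data fitted to a four-parameter Hill curve.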

Assay [6] addresses Chromobox protein homolog 1 (Homo sapiens) (UniProt P83916). The experiment in a line: qHTS Validation Assay for Inhibitors of HP1-beta Chromodomain Interactions with Methylated Histone Tails (AID 488953).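 Further: loss of AlphaScreen luminescence from HP1-beta binding biotinylated H3K9me3 peptide; series mostly up to about 110 µM; nearly all actives have a fitted effect of over 50% in size.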 The essentials: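 AlphaScreen proximity signal from streptavidin donor and nickel chelate acceptor beads (final 10 ug/mL) after 30 min dark incubation. Compounds had 30 min at room temperature with preformed complex of 50 nM HP1-beta and 50 nM b-H3(1-18)K9me3 in PBS pH 7.4 with 0.01% Tween-20.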

Results filed as inconclusive are left out. Calls of active or inactive are those of the source. The call rests on the fitted dose curve; in most records, active means well fitted curve in the direction sought with a large enough effect; inconclusive means small, poorly fitted or top-dose-only effect, or another doubt; inactive means no such curve, though single readings can be large; an effect the other way counts as inactive or inconclusive.

Sequence of Flap endonuclease 1 (Homo sapiens) (P39748 whole entry, looked up): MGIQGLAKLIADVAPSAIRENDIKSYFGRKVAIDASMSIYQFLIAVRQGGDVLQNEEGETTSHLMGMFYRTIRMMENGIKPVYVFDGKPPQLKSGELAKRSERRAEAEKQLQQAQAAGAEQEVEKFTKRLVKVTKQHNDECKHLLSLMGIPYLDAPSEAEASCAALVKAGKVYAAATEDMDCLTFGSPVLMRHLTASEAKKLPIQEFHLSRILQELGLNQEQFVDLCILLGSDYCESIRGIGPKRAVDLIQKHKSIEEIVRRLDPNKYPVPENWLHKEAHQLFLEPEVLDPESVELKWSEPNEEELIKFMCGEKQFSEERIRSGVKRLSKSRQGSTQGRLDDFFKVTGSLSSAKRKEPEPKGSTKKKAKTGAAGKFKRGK
Sequence of Chromobox protein homolog 1 (Homo sapiens) (P83916 whole entry, looked up): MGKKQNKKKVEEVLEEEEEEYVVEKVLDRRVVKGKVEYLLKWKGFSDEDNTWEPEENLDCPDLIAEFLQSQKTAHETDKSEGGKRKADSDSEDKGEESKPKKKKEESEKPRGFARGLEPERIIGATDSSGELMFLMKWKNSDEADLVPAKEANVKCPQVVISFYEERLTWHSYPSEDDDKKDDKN
Sequence of Thyrotropin receptor (Homo sapiens) (P16473 whole entry, looked up): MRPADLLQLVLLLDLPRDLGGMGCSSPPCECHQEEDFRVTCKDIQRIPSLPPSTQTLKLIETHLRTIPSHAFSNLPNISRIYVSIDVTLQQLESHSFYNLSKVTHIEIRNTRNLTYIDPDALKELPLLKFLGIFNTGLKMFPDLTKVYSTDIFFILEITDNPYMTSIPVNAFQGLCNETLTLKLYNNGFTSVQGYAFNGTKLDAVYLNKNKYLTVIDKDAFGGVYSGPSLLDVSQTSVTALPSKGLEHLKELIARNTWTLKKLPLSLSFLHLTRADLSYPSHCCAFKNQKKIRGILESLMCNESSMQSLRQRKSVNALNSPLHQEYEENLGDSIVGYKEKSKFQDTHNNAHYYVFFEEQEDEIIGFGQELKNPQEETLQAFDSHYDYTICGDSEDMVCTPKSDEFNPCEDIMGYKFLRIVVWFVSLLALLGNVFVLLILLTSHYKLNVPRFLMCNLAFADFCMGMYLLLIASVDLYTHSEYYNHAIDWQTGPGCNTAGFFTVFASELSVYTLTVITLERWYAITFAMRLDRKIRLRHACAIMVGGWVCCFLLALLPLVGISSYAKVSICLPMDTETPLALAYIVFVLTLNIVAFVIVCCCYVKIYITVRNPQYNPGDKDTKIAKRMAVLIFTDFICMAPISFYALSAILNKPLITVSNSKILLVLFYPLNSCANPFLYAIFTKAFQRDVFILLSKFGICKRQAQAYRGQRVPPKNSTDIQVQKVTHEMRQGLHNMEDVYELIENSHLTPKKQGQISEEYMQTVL
Sequence of Transient receptor potential cation channel subfamily V member 1 (Homo sapiens) (Q8NER1 whole entry, looked up): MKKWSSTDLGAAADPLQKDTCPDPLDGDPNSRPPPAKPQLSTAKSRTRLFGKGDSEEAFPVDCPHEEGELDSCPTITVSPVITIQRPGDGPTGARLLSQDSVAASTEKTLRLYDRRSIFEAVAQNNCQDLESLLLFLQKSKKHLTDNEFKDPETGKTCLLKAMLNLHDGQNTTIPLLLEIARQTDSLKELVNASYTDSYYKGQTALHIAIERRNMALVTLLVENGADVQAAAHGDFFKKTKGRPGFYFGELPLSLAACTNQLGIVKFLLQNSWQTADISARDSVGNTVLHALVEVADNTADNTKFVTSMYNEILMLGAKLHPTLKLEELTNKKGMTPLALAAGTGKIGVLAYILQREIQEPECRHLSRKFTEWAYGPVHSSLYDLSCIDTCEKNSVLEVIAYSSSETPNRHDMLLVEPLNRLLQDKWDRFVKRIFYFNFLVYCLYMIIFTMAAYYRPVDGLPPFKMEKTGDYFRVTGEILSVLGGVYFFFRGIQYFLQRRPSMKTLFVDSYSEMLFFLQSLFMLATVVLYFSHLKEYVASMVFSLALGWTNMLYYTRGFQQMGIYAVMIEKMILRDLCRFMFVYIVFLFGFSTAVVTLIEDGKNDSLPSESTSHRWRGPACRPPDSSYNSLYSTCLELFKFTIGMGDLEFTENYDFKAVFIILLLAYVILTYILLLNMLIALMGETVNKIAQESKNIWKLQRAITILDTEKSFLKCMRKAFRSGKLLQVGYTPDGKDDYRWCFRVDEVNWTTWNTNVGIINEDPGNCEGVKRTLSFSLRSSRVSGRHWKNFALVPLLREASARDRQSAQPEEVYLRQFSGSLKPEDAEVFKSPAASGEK

`N=c1ccn2c(n1)O[C@H]1[C@@H](O)[C@@H](CO)O[C@H]12`: the outcome in assay [1], in assay [2], in assay [3] and in assay [4] was inactive.
As to `O=c1[nH]c(=O)n([C@H]2C[C@@H](O)[C@@H](CO)O2)cc1C=CBr`, the result in assay [5] and in assay [6] was inactive.
As for `COc1ccc2cc([S+]([O-])Cc3ncc(C)c(OC)c3C)nc2c1`, the result in assay [5] and in assay [6] was inactive.

(Values after PubChem BioAssay (NCATS).)
